According to PubChem BioAssay (NCI):
This is part of a sample that, as a whole, favours compounds with a hit. Of some 83,000 tested, about 20% had one in any assay.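 Testing used 96-well plates and a 48-hour single-concentration exposure. Example: -40 means 40% of the starting cells died.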 A number with no mark means an inactive call. Calls of active or inactive are those of the source. Rule for the calls: active = growth percent below 10; inactive = the rest.

Each compound was assayed on UO-31 renal (assay: NCI-60 one-dose screen, 48 h (100 = growth as untreated, 0 = no growth, -100 = all killed)). Details: 10 µM unless noted.

Row | Compound | growth
1 | NS(=O)(=O)c1ccc(Nc2nc(N/N=C/c3c[nH]c4ccccc34)nc(Nc3ccccc3)n2)cc1 | 49.2%
2 | CCc1cccc2c3c(sc12)C(c1ccc(OC)cc1)C(C#N)=C(/N=C/c1ccc(Cl)cc1)O3 (stereo not drawn) | 37.8%
3 | Cn1ccnc1C(=O)/C=C/c1ccc(CNC(=O)c2ccc(F)cc2)cc1 | 34.9%
4 | N#Cc1cccc(NC(=O)c2cc(-c3ccc(F)cc3F)ccc2O)c1 | -14.2% (active)
5 | O=S(=O)(NCCCNc1nccc(-c2[nH]c(-c3ccccc3)nc2-c2ccc(Cl)c(O)c2)n1)c1cccc2ccccc12 | 20.2%
6 | CC1(C)[C@@H](O)CC[C@]2(C)[C@H]3CC[C@@H]4[C@H]5[C@H](C(=O)/C=C\c6ccncc6)CC[C@]5(O)CC[C@@]4(C)[C@]3(C)CC[C@@H]12 | 53.1%
7 | CS(=O)(=O)Nc1cc(-c2ccc3ncc(C#N)c(N[C@H](CO)c4ccccc4)c3c2)cnc1Cl | 43.4%
8 | O=C(CSc1nc2ccccc2c(=O)n1-c1ccccc1)Nc1ccc(-c2nc3ccc([N+](=O)[O-])cc3[nH]2)cc1 | 76.9%
9 | Oc1cccc2ccc(-c3nnc(SCc4ccc(O)c5ncccc45)n3-c3ccccc3)nc12 | -22.8% (active)
10 | C=CCn1c(SCC(=O)Nc2ccc(C(=O)/C=C/c3ccc(C)cc3)cc2)nnc1-c1c[nH]c2ccccc12 | 54.2%
11 | C[C@@H](Nc1c(C#N)cnc2ccc(-c3cnc(Cl)c(NS(C)(=O)=O)c3)cc12)c1ccccc1 | 4.15% (active)
12 | CCN(CC)c1ccc(NC2=C(Cl)C(=O)c3nc(C)ccc3C2=O)cc1 | -60% (active)
13 | C#Cc1nc(C(=O)NCCC(=O)Nc2ccc(NC(=O)c3ccc(/C=C/C(=O)c4nccn4C)cc3)cc2)cs1 | 30.7%
14 | CCN(CC)CCn1c2ccc(O)cc2c2sc3cc(OC)ccc3c(=O)c21 | 26.8%
15 | CC1(C)CC[C@]2(C(=O)N3CCOCC3)CC[C@]3(C)C(=CC[C@@H]4[C@@]5(C)C/C(=C/c6ccccn6)C(=O)C(C)(C)[C@@H]5CC[C@]43C)[C@@H]2C1 | 42%
16 | Cc1nc(-c2ccccc2O)ccc1C(=O)N=Nc1c(O)[nH]c2ccc(Br)cc12 | 73%
17 | O=C(CCn1c[n+](CC(=O)c2ccc(-c3ccccc3)cc2)c2ccccc21)Nc1cccc2cccnc12 | 82.6%
18 | COC(=O)c1[nH]nc2c1C1(C(=O)c3cccc4cccc1c34)C(C#N)=C(N)O2 (stereo not drawn) | 73.4%
19 | N=c1c2cc(-c3ccccc3)oc2ncn1/N=C/c1ccc(Cl)cc1 | 94%

Row | Compound | growth
20 | Cc1ccc(-n2c(/C=C3\C(=O)Nc4ccccc43)ccc2CO)cc1 | 65%
21 | CC(=O)N(C)C1CCc2c(sc(NC(=O)c3ccc(C(C)(C)C)cc3)c2C(N)=O)C1 (stereo not drawn) | 89%
22 | CC1(C)[C@@H](O)CC[C@]2(C)[C@H]3CC[C@@H]4[C@H]5[C@H](C(=O)/C=C\c6ccc([N+](=O)[O-])cc6)CC[C@]5(O)CC[C@@]4(C)[C@]3(C)CC[C@@H]12 | 55.2%
23 | Cc1ccc(NC(=O)CNc2cc(C(N)=O)cc(F)c2C)c(Cl)c1 | 50.4%
24 | COc1ccc(N2CCN(C3=C(Cl)C(=O)C(C)=C(C)C3=O)CC2)cc1 | 91.4%
25 | CN1CCN(c2ccc(/C=N/Nc3nc4ccccc4c(=O)n3-c3ccccc3)cc2)CC1 | 95.5%
26 | COc1cc(-c2nc3sccn3c2-c2ccnc(S(C)(=O)=O)n2)ccc1F | 85.2%
27 | Cc1ccc2c(c1)Oc1nc(N)c(C#N)c(N)c1C2Sc1ccc(F)cc1 (stereo not drawn) | -98.2% (active)
28 | CCCn1cnc2c(c1=N)C(c1ccc(F)cc1)c1sc3c(C)cccc3c1O2 (stereo not drawn) | 32.8%
29 | COc1ccc(Cn2cc3c(c2-c2cc(OC)c(OC)c(OC)c2)CCc2c(CN4CCCC4)noc2-3)cc1 | 35.9%
30 | CC1=N[C@@H]2CN(C(=O)OC(C)(C)C)C[C@@H]2n2c1cc1ccccc1c2=O | 74.9%
31 | COc1cc(OC)cc(C(=O)Nc2cccc(C#Cc3cccc4[nH]nc(N)c34)c2)c1 | 32.2%
32 | COc1ccccc1-n1cc(C#N)c(N)c1C(=O)c1ccc(Br)cc1 | 73%
33 | CS(=O)(=O)Nc1cc(-c2ccc3ncc(C#N)c(NCc4cccc(F)c4)c3c2)cnc1Cl | 2.87% (active)
34 | CC[C@H](CO)Nc1ccc2ncc(C#Cc3cncc(C(=O)Nc4ccc(CN5CCN(C)CC5)c(C(F)(F)F)c4)c3)n2n1 | -83.3% (active)
35 | COc1cc(-c2nc(SCCC(C)C)nc(NNC(=O)c3ccncc3)c2C#N)cc(OC)c1OC | 19.3%
36 | CCCCCc1ccc(S(=O)(=O)Nc2cc(-c3csc(NC(=O)CN4CCN(CCO)CC4)n3)ccc2OC)cc1 | 54.5%
37 | CCCn1cnc2c(c1=N)C(c1ccc(OC)cc1)c1sc3c(CC)cccc3c1O2 (stereo not drawn) | 33.5%
38 | C#Cc1ccc(C(=O)NCc2ccc(/C=C/C(=O)c3nccn3C)cc2)cc1 | 29.3%
